The source of these data is PubChem BioAssay (Tox21).

Records with an inconclusive call do not appear. The source made the active and inactive calls. The call rests on the fitted dose curve; in most records, active means well fitted activation curve with a large enough effect in the signal ratio in the repeat runs (not every such curve was filed as active); inconclusive means weak or mixed curves; inactive means flat fitted curve, though single readings scatter; the % refers to the signal ratio.
On the % scale 0 is the no-effect control and ±100 the full control effect.

This assay in a line: qHTS assay to identify small molecule agonists of the hypoxia (HIF-1) signaling pathway (AID 1224846). To be noted: HRE-bla ME-180 cells, beta-lactamase ratio, 17 h; series mostly up to 76.8 µM; activation: at the top concentration. An excerpt:
U.S. Tox21 Program National Center for Advancing Translational Sciences [NCATS] NIH Chemical Genomics Center [NCGC] U.S. Environmental Protection Agency [EPA] National Institutes of Environmental Health Sciences [NIEHS] National Toxicology Program [NTP] U.S. Food and Drug Administration [FDA] Tox21 Assay Overview: Hypoxia-inducible factor-1 (HIF-1) is the major hypoxia-regulated transcription factor that controls cellular responses to low oxygen concentration. HIF-1 is composed of two subunits: hypoxia responsive HIF-1-alpha and constitutively expressed HIF-1-beta, which is also known as aryl hydrocarbon receptor nuclear translocator. During hypoxic conditions, HIF-1-alpha heterodimerizes with HIF-1-beta and translocates into the nucleus where the HIF-1 complex binds to the hypoxia-response element (HRE) and activates expression of target genes such as VEGF (vascular endothelial growth factor). The HIF-1 pathway is essential to normal growth and development, and is involved in the pathophysiology of cancer, inflammation, and ischemia. Using a beta-lactamase reporter-gene under control of the hypoxia response element, a cell-based assay [CellSensor(TM) HRE-bla ME-180 from Life Technologies, Carlsbad, CA] was used to measure hypoxia-induced signaling. Tox21 10K library compounds were measured for their ability to induce the reporter gene activity.
Tox21 Assay Protocol Summary: HRE-bla ME-180 cells were dispensed at 2,000 cells per well in 6 uL of assay medium containing 0.5% dialyzed FBS into black wall/clear-bottom 1536-well plates using a Multidrop Combi (Thermo Scientific, Waltham, MA) dispenser. After the assay plates were incubated at 37C and 5% CO2 for 5 hrs, 23 nL of compounds dissolved in DMSO, positive controls or DMSO only was transferred to each well of the assay plate using a Pintool station (Kalypsys, San Diego, CA). The assay plates were incubated at 37C and 5% CO2 for 17 hrs. One uL of LiveBLAzerTM B/G FRET substrate (CCF4-AM) (Life Technologies) was added to each well using a Flying Reagent Dispenser (Aurora Discovery, San Diego, CA).
In general terms: In qHTS, concentration-response curves come from the screen itself.
Turning to `Cc1cccc(C)c1NC(=O)CN(CC(=O)O)CC(=O)O`, the “activation” value was -0.694% [at 35.5 µM] (inactive).
Under `O=C(CS)Nc1ccccc1` stands -0.164% [at 35.5 µM] (inactive).
The figure for `CN(Cc1ccc(C(C)(C)C)cc1)Cc1cccc2ccccc12` is 2.03% [at 35.5 µM] (inactive); for `O=S(=O)(Oc1ccc(Cl)cc1)c1ccccc1` it is 1.49% (inactive); for `CCCCCCCCCCCc1ccccc1` it is -0.376% (inactive).
Take `NCc1ccccc1Sc1ccccc1CO`: the “activation” value was 1.27% [at 35.5 µM] (inactive).
Under `CC(=O)c1ccc2c(c1)N(CCCN1CCC(CCO)CC1)c1ccccc1S2` stands 0.799% [at 35.5 µM] (inactive); under `CCCCC1=NC2(CCCC2)C(=O)N1Cc1ccc(-c2ccccc2-c2nn[nH]n2)cc1`, -0.649% [at 35.5 µM] (inactive).
Under `Cc1cccc(C)c1OCC(=O)N[C@@H](Cc1ccccc1)[C@@H](O)C[C@H](Cc1ccccc1)NC(=O)[C@H](C(C)C)N1CCCNC1=O` stands 0.551% [at 35.5 µM] (inactive).
Under `CCc1cc(C2=C(C(=O)O)N(c3ccccc3C(F)(F)F)S(=O)(=O)c3ccccc32)cc2c1OCO2` stands -0.449% (inactive); under `Cc1ccc(C(=O)Oc2ccc(C(O)CNC(C)(C)C)cc2OC(=O)c2ccc(C)cc2)cc1` (stereo not given), 1.38% [at 35.5 µM] (inactive).
With `O=C(OCCc1ccccc1)c1ccccc1`, the “activation” value is 0.109% (inactive).
The figure for `C=C1[C@H]2CC[C@@H]3[C@H]2C(C)(C)CCC[C@]13C` is 1.06% (inactive); for `CC(C)OC(=O)C(C)N(C(=O)c1ccccc1)c1ccc(F)c(Cl)c1` (stereo not given) it is 2.68% (inactive).
As for `O=C(Nc1ccc(S(=O)(=O)N2CCOCC2)cc1)c1cc(Cl)ccc1NS(=O)(=O)c1ccc(Cl)s1`, the “activation” value is 5.55% [at 35.5 µM] (inactive).
Turning to `Nc1ccccc1S(=O)(=O)c1ccccc1`, the “activation” value is 1.39% (inactive).
On to `CCCCC(CC)CN1C(=O)C2C3C=CC(C3)C2C1=O` (stereo not given), for which the “activation” value was 3.74% (inactive).
Under `c1ccc(CNCCNCc2ccccc2)cc1` stands -2.78% [at 35.5 µM] (inactive).
The figure for `O=C(c1ccc(F)cc1)C1CCN(CCn2c(=S)[nH]c3ccccc3c2=O)CC1` is -0.691% [at 35.5 µM] (inactive); for `COc1ccc(C)cc1[N+](=O)[O-]` it is -0.639% (inactive); for `O=C1OC(CN2CCOCC2)CN1/N=C/c1ccc([N+](=O)[O-])o1` (stereo not given) it is 0.772% [at 35.5 µM] (inactive).
Under `O=P(O)(OCc1ccccc1)OCc1ccccc1` stands -0.27% (inactive); under `COc1ccc(-c2nc3ccc(C4=NNC(=O)CC4C)cc3[nH]2)cc1` (stereo not given), -0.163% [at 35.5 µM] (inactive).
Take `NS(=O)(=O)c1ccc(N2CCCCS2(=O)=O)cc1`: the “activation” value was -0.589% [at 35.5 µM] (inactive).
Under `Cc1ccc(C(C)OC(=O)C2(C)CCC(C(=O)O)C2(C)C)cc1` (stereo not given) stands -0.516% [at 35.5 µM] (inactive).
The figure for `CC(=O)[O][Al]` is 0.0679% (inactive); for `CC(=O)[O][Al][O]C(C)=O` it is 0.193% (inactive); for `CCOC(=O)c1cccnc1` it is 0.469% [at 35.5 µM] (inactive).
For `CCCCCCOC(=O)NC(=N)c1ccc(NCc2nc3cc(C(=O)N(CCC(=O)OCC)c4ccccn4)ccc3n2C)cc1`, the “activation” value is 2.29% [at 35.5 µM] (inactive).
Under `CCOC(=O)C(O)c1ccccc1` (stereo not given) stands -0.636% [at 35.5 µM] (inactive); under `CCCCCC[C@@H](O)C/C=C\CCCCCCCC(=O)OC`, -0.336% (inactive).
Under `CC(CC=O)c1ccccc1` (stereo not given) stands -1.02% (inactive); under `CN1C[C@H]2c3ccccc3Oc3ccc(Cl)cc3[C@@H]2C1`, 1.6% [at 35.5 µM] (inactive).
With `O=[N+]([O-])c1ccc(NCCO)c(OCCO)c1`, the “activation” value was 0.101% (inactive).
Turning to `Nc1cccc([N+](=O)[O-])c1`, the “activation” value was -0.287% (inactive).
Under `CCCC(=O)Nc1ccc(O)c(C(C)=O)c1` stands -0.704% [at 35.5 µM] (inactive); under `O=C(O)c1ccccc1Cl`, 0.263% (inactive); under `O=C(O)C1(C(=O)Nc2ccc(Cl)cc2Cl)CC1`, 3.75% (inactive).
Consider `C=C(C)C(=O)OCCOCC`, for which the “activation” value is -1.34% (inactive).
For the compound `CC(C)=CCC/C(C)=C/CC/C(C)=C/CO`, the “activation” value is 1.14% (inactive).
